Test results taken from PubChem BioAssay AID1159580 (chemical genetic matrix, 2015).
Among all 5,500 compounds or so, about 2,000 (36%) were called active. Another 18% or so got no clear call; they are omitted. Cut-off read from the data, not from the text of the source: active = normalized growth mostly below about 0.91 (no sharp cut-off); inconclusive = no clear call, values can overlap the other calls; inactive = mostly above about 0.92. The list shows a part of the results.

Assay: chemical genetic growth profiling, strain panel (AID 1159580);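 note: tested at 20 µM; growth read once vehicle control cultures reached saturation at 30 °C; 1 = growth at the plate median or of vehicle wells; lower values mean less growth of the strain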
Settings: growth OD

Measured: normalized growth

NC[C@@H]1CC[C@@H](N)[C@@H](O[C@H]2[C@H](O)[C@@H](O[C@H]3O[C@H](CO)[C@@H](O)[C@H](N)[C@H]3O)[C@H](N)C[C@@H]2N)O1
inactive: S. cerevisiae deletion strains, locus YAL013W, strain DEP1, hits give low values 0.987 | S. cerevisiae deletion strains, locus YBR021W, strain FUR4, hits give low values 1.06 | S. cerevisiae deletion strains, locus YBR229C, strain ROT2, hits give low values 0.959 | S. cerevisiae deletion strains, locus YCL029C, strain bik1, hits give low values 0.985 | S. cerevisiae deletion strains, locus YDL035C, strain GPR1, hits give low values 0.995 | S. cerevisiae deletion strains, locus YDL074C, strain BRE1, hits give low values 0.983 | S. cerevisiae deletion strains, locus YDL101C, strain DUN1, hits give low values 0.952 | S. cerevisiae deletion strains, locus YDL134C, strain PPH21, hits give low values 0.993 | S. cerevisiae deletion strains, locus YDL185W, strain tfp1, hits give low values 0.984 | S. cerevisiae deletion strains, locus YDL192W, strain arf1, hits give low values 0.993 | S. cerevisiae deletion strains, locus YDR101C, strain arx1, hits give low values 1 | S. cerevisiae deletion strains, locus YDR150W, strain NUM1, hits give low values 0.986 | S. cerevisiae deletion strains, locus YDR162C, strain NBP2, hits give low values 0.967 | S. cerevisiae deletion strains, locus YDR318W, strain mcm21, hits give low values 1.01 | S. cerevisiae deletion strains, locus YDR388W, hits give low values 1 | S. cerevisiae deletion strains, locus YDR502C, strain sam2, hits give low values 1 | S. cerevisiae deletion strains, locus YEL061C, strain CIN8, hits give low values 0.987 | S. cerevisiae deletion strains, locus YER110C, hits give low values 0.996 | S. cerevisiae deletion strains, locus YER155C, strain BEM2, hits give low values 1 | S. cerevisiae deletion strains, locus YER167W, strain BCK2, hits give low values 0.98 | S. cerevisiae deletion strains, locus YGL078C, strain dbp3, hits give low values 0.994 | S. cerevisiae deletion strains, locus YGL086W, strain mad1, hits give low values 0.995 | S. cerevisiae deletion strains, locus YGL248W, strain PDE1, hits give low values 0.978 | S. cerevisiae deletion strains, locus YGR078C, strain PAC10, hits give low values 0.986 | S. cerevisiae deletion strains, locus YGR135W, strain pre9, hits give low values 0.982 | S. cerevisiae deletion strains, locus YGR229C, strain SMI1, hits give low values 1.01 | S. cerevisiae deletion strains, locus YGR252W, strain gcn5, hits give low values 1.02 | S. cerevisiae deletion strains, locus YHR030C, strain SLT2, hits give low values 0.995 | S. cerevisiae deletion strains, locus YHR079C, strain IRE1 (second series), hits give low values 1 | S. cerevisiae deletion strains, locus YHR094C, strain hxt1, hits give low values 1 | S. cerevisiae deletion strains, locus YHR129C, strain ARP1, hits give low values 0.992 | S. cerevisiae deletion strains, locus YHR200W, strain rpn10, hits give low values 0.988 | S. cerevisiae deletion strains, locus YIL066C, strain RNR3, hits give low values 0.995 | S. cerevisiae deletion strains, locus YIL073C, strain SPO22, hits give low values 0.971 | S. cerevisiae deletion strains, locus YIL125W, strain kgd1, hits give low values 0.993 | S. cerevisiae deletion strains, locus YIR030C, strain dcg1, hits give low values 0.985 | S. cerevisiae deletion strains, locus YJL095W, strain BCK1, hits give low values 0.984 | S. cerevisiae deletion strains, locus YJL134W, strain LCB3, hits give low values 0.978 | S. cerevisiae deletion strains, locus YJL168C, strain set2, hits give low values 0.995 | S. cerevisiae deletion strains, locus YJL187C, strain SWE1 (second series), hits give low values 0.977 | S. cerevisiae deletion strains, locus YJR043C, strain POL32, hits give low values 1.01 | S. cerevisiae deletion strains, locus YJR075W, strain HOC1, hits give low values 0.996 | S. cerevisiae deletion strains, locus YKL009W, strain mrt4, hits give low values 0.974 | S. cerevisiae deletion strains, locus YKL068W, hits give low values 0.996 | S. cerevisiae deletion strains, locus YKL085W, strain MDH1 (second series), hits give low values 0.983 | S. cerevisiae deletion strains, locus YKL085W, strain MDH1, hits give low values 0.983 | S. cerevisiae deletion strains, locus YKL190W, strain CNB1, hits give low values 1 | S. cerevisiae deletion strains, locus YKR001C, strain vps1, hits give low values 0.994 | S. cerevisiae deletion strains, locus YLR039C, strain RIC1, hits give low values 0.938 | S. cerevisiae deletion strains, locus YLR058C, strain SHM2, hits give low values 0.974 | S. cerevisiae deletion strains, locus YLR102C, strain apc9, hits give low values 0.993 | S. cerevisiae deletion strains, locus YLR262C, strain YPT6, hits give low values 0.9 | S. cerevisiae deletion strains, locus YLR268W, strain sec22, hits give low values 0.986 | S. cerevisiae deletion strains, locus YLR330W, strain CHS5, hits give low values 0.981 | S. cerevisiae deletion strains, locus YLR342W, strain FKS1 (second series), hits give low values 1.01 | S. cerevisiae deletion strains, locus YLR371W, strain rom2, hits give low values 1 | S. cerevisiae deletion strains, locus YLR418C, strain cdc73, hits give low values 0.968 | S. cerevisiae deletion strains, locus YML016C, strain PPZ1, hits give low values 0.981 | S. cerevisiae deletion strains, locus YML032C, strain rad52, hits give low values 1 | S. cerevisiae deletion strains, locus YML124C, strain tub3, hits give low values 1.01 | S. cerevisiae deletion strains, locus YMR078C, strain ctf18, hits give low values 1 | S. cerevisiae deletion strains, locus YMR223W, strain ubp8, hits give low values 1.01 | S. cerevisiae deletion strains, locus YMR263W, strain SAP30, hits give low values 0.983 | S. cerevisiae deletion strains, locus YMR307W, strain GAS1, hits give low values 1.13 | S. cerevisiae deletion strains, locus YNL067W, strain RPL9B, hits give low values 0.981 | S. cerevisiae deletion strains, locus YNL128W, strain TEP1, hits give low values 0.98 | S. cerevisiae deletion strains, locus YNL153C, strain GIM3, hits give low values 0.991 | S. cerevisiae deletion strains, locus YNL233W, strain BNI4, hits give low values 0.994 | S. cerevisiae deletion strains, locus YNL250W, strain rad50, hits give low values 0.983 | S. cerevisiae deletion strains, locus YNL271C, strain bni1, hits give low values 1 | S. cerevisiae deletion strains, locus YNL298W, strain CLA4, hits give low values 1.01 | S. cerevisiae deletion strains, locus YNL307C, strain MCK1, hits give low values 0.997 | S. cerevisiae deletion strains, locus YNL322C, strain KRE1, hits give low values 0.987 | S. cerevisiae deletion strains, locus YNR052C, strain pop2, hits give low values 0.953 | S. cerevisiae deletion strains, locus YOL006C, strain TOP1, hits give low values 0.917 | S. cerevisiae deletion strains, locus YOL012C, strain htz1 0.745 | S. cerevisiae deletion strains, locus YOL147C, strain pex11, hits give low values 1.01 | S. cerevisiae deletion strains, locus YOR061W, strain CKA2, hits give low values 0.95 | S. cerevisiae deletion strains, locus YOR069W, strain VPS5, hits give low values 0.996 | S. cerevisiae deletion strains, locus YOR136W, strain idh2, hits give low values 1 | S. cerevisiae deletion strains, locus YOR144C, strain elg1, hits give low values 1 | S. cerevisiae deletion strains, locus YOR184W, strain ser1, hits give low values 1.03 | S. cerevisiae deletion strains, locus YOR316C, strain cot1, hits give low values 0.985 | S. cerevisiae deletion strains, locus YPL055C, strain LGE1, hits give low values 0.984 | S. cerevisiae deletion strains, locus YPL241C, strain CIN2, hits give low values 0.991 | S. cerevisiae deletion strains, locus YPR119W, strain clb2, hits give low values 1 | S. cerevisiae deletion strains, locus YPR141C, strain kar3, hits give low values 0.966 | S. cerevisiae deletion strains, locus YPR163C, strain tif3, hits give low values 1.01 | S. cerevisiae deletion strains, locus YPR167C, strain met16, hits give low values 0.988 | S. cerevisiae deletion strains, strain wtn01, hits give low values 0.987 | S. cerevisiae strains, strain wild type, hits give low values 0.992
